Results: PubChem BioAssay AID504834 (National Center for Advancing Translational Sciences (NCATS), 2011)
Among all 320,000 compounds or so, about 22,000 (6.9%) were called active. Not shown: some 27% with an inconclusive outcome. Calls follow the shape of the dose curve; as a rule, active = well fitted inhibition curve with a large enough effect; inconclusive = small, poorly fitted or top-dose-only effect, or another doubt; inactive = no such curve, though single readings can be large or run the other way. The list comes from a sample in which actives are over-represented; it also holds similar structures and randomly drawn compounds. A call without a number means that no potency is given here.

assay: Primary qHTS for delayed death inhibitors of the malarial parasite plastid, 96 hour incubation; conditions: P. falciparum luciferase reporter growth; series mostly up to 28.7 µM
Excerpt: The goal of this screen is to discover new antimalarial compounds that act by inhibiting the development of the apicoplast in the malarial parasite Plasmodium falciparum. The biochemical processes that make this organelle essential for erythrocytic stage parasites are not well understood. However, antibiotics such as azithromycin and tetracycline, which target the apicoplast translational machinery, have a potent antimalarial effect.
We have developed a cell-based assay that measures parasite growth based on the expression of an integrated copy of a firefly luciferase reporter. To detect small molecules that cause this "delayed death" phenotype, erythrocytes infected with the luciferase-expressing parasites were incubated with compounds for either one or two generations, corresponding to 48 and 96 hours, respectively. Compounds that inhibit parasite growth in the second generation, but not the first, should be enriched in antimalarials that target the apicoplast. Growth inhibition is detected by a decrease in luciferase activity.
Assay Provider: David Fidock and Eric Ekland, Columbia University
Keywords: NIH Roadmap, MLPCN, MLI, MLSMR, qHTS, NCGC, qHTS, malaria, luciferase, viability
Four microliters of infected erythrocytes (2% hematocrit, 0.05% parasitemia final concentration) in culture medium were dispensed and the plates incubated for 96 hours at 37 C in 5% CO2. Two microliters of luciferase detection reagent was added and luminescence was detected by a ViewLux (PerkinElmer) reader.
Potency is read from the fitted curve at half-maximal effect.

Row | SMILES | Potency
1 | Fc1cccc(Cl)c1COc1ccc(-c2nnco2)cc1 | inactive
2 | Cc1ccc(S(=O)(=O)N2CCC3(CC2)OCCO3)c(C)c1 | inactive
3 | Cc1cccn2c(CNCC(C)Oc3cccnc3)c(C(=O)N3CCOCC3)nc12 (configuration not stated) | inactive
4 | N=c1c2c3c(sc2ncn1N)CCCC3 | inactive
5 | CCCS(=O)(=O)N1CCC(CCOc2ccccc2)(C(=O)OCC)CC1 | inactive
6 | O=C(CSc1n[nH]c(-c2cccs2)n1)N1CCCCC1 | inactive
7 | COc1ccc(CCNC(=O)CN2C(=O)COc3ccc(S(=O)(=O)N4CCCC4)cc32)cc1OC | inactive
8 | COc1ccccc1C(=O)NCC(=O)NCCSc1ccc(Br)cc1 | inactive
9 | Cn1c(=O)c2c(ncn2CCc2ccccc2)n(C)c1=O | inactive
10 | COc1cc(NC(=O)C2=CC(c3ccc(C)cc3)=NS(=O)(=O)N2C)cc(OC)c1OC | inactive
11 | COc1cc(NC(=O)CN2C(=O)NC(C)(c3ccc(OC(F)F)cc3)C2=O)cc(OC)c1OC (configuration not stated) | inactive
12 | COCCCNC(=O)CN1C(=O)CSc2ccc(S(=O)(=O)N3CCOCC3)cc21 | inactive
13 | CC(C)(C)C1C/C(=C/c2ccco2)C(=O)/C(=C/c2ccco2)C1 (configuration not stated) | 13.1 µM (active)
14 | COCCOC1CCN(C(=O)c2ccc(OC)c(OC3CCN(C(C)C)CC3)c2)CC1 | inactive
15 | COc1ccc(-c2ccc(OC(=O)NC3CCS(=O)(=O)C3)cc2)cc1 (configuration not stated) | inactive
16 | COC(=O)c1c(NC(=O)COc2ccc(Cl)cc2Cl)sc2c1CC(C)(C)NC2(C)C | 6.57 µM (active)
17 | CCCCNC(=O)C1(O)c2ccccc2NC(=O)N1c1ccc(Cl)cc1 (configuration not stated) | inactive
18 | Cn1cc(S(=O)(=O)Nc2ccc(Cl)cc2Cl)c(=O)n(C)c1=O | inactive
19 | Cc1c(C(C)CCCO)oc(=O)c2c1Oc1c(C)c(C(C)C[C@@H](C)O)oc(=O)c1C2 (some centres not stated) | inactive
20 | Cc1cc(C)c(S(=O)(=O)c2ccc(F)cc2C)c(=O)[nH]1 | inactive
21 | CN(CC(=O)NCCN1CCOCC1)S(=O)(=O)c1ccc(F)cc1 | inactive
22 | Cc1ccc(S(=O)(=O)c2c[nH]c3ccc(Cl)cc3c2=O)cc1 | inactive

Row | SMILES | Potency
23 | Cc1csc(NC(=O)C2CCN(S(=O)(=O)c3ccccc3)CC2)n1 | inactive
24 | Cc1nn(-c2ccccc2)c(C)c1C(=O)OCC(=O)NC(=O)NC1CCCCC1 | inactive
25 | Cc1ccc(NS(=O)(=O)c2ccc3c(c2)n(C)c(=O)c(=O)n3C)c(C)c1 | inactive
26 | COc1ccc(-c2nn3c(-c4ccccc4)nnc3s2)cc1OC | inactive
27 | CCC(=O)N(Cc1ccccc1)c1ccccn1 | inactive
28 | N#CCCN1CCN(S(=O)(=O)c2ccc(S(=O)(=O)NC3CC3)cc2)CC1 | inactive
29 | Cc1nc(-c2ccc([N+](=O)[O-])cc2)c(-c2ccccc2)o1 | inactive
30 | CCNC(=O)c1cccc(NC(=O)C2CC(=O)N(CCc3ccccc3)C2)c1 (configuration not stated) | inactive
31 | COc1ccc(CCNC(=O)c2ccco2)cc1 | 7.38 µM (active)
32 | CN(c1ccccc1)S(=O)(=O)c1cccc(C(=O)NNC(=O)c2ccncc2)c1 | inactive
33 | CC(=O)Nc1ccc(C(=O)Nc2nc(-c3cc(C)n(Cc4ccccc4)c3C)cs2)cc1 | 4.15 µM (active)
34 | Cc1cccc(N2C(=O)C3C(c4ccccc4)OC4(C(=O)c5ccccc5C4=O)C3C2=O)c1 (configuration not stated) | inactive
35 | CN(C)CCNC(=O)c1[nH]nc2c1CCc1ccccc1-2 | inactive
36 | Cn1c(N)c(C(=O)COC(=O)c2cnc(Cl)c(Cl)c2)c(=O)n(C)c1=O | inactive
37 | Cc1ccc(C(=O)N/C(=C\c2ccco2)C(=O)NC2CCS(=O)(=O)C2)cc1 (configuration not stated) | inactive
38 | COc1cc(OC)cc(C(=O)NCCCn2ccnc2)c1 | inactive
39 | Cc1cc(C)cc(Oc2nc3c(C)cccn3c(=O)c2/C=C(\C#N)C(=O)NC2CCS(=O)(=O)C2)c1 (configuration not stated) | 11.7 µM (active)
40 | CN(C)c1ccc(Nc2c3c4c(cccc4n(C)c2=O)C(=O)c2ccccc2-3)cc1 | 5.22 µM (active)
41 | O=C(COc1nsnc1N1CCOCC1)Nc1ccccc1Cl | inactive
42 | COC(=O)c1ccc(NC(=O)CSc2nc(N)c(NC(=O)c3ccc(Br)o3)c(=O)[nH]2)cc1 | inactive
43 | Cc1ccc(NC(=O)CN(C)C(=O)COC(=O)C(C)(C)Oc2ccc(Cl)cc2)cc1 | inactive
44 | CCOC(=O)C(C)n1cnc2c(nnn2-c2ccc(F)cc2)c1=O (configuration not stated) | inactive

Row | SMILES | Potency
45 | COc1ccccc1C(=O)NCc1nnc(SC(C)C(=O)Nc2nccs2)n1C (configuration not stated) | inactive
46 | O=C(Nc1ccc(-n2cccn2)cc1)C1CCN(Cc2ccsc2)CC1 | inactive
47 | C=CCCC(=O)Nc1nc(C)c(-c2csc(Nc3ccc(Cl)cc3)n2)s1 | 0.657 µM (active)
48 | Cc1ccc(C(=O)OCC(=O)NC(=O)Cc2ccccc2)c(O)c1 | inactive
49 | COc1ccccc1C(=O)NCCC(=O)NC1=NCCS1 | inactive
50 | CCCCn1c(N)c(N(CCC(C)C)C(=O)c2ccc([N+](=O)[O-])o2)c(=O)[nH]c1=O | inactive
51 | Cc1oc(-c2cccc(Cl)c2)[n+]([O-])c1C | 5.22 µM (active)
52 | COc1ccc(N2CCN(C(=O)Cn3cnc4sc(C)c(S(=O)(=O)N5CCOCC5)c4c3=O)CC2)cc1 | inactive
53 | CCOC(=O)c1ccc(NC(=O)CSc2ncccn2)cc1 | inactive
54 | Cc1c(S(=O)(=O)NC(C)c2ccccc2)c(=O)n(C)c(=O)n1C (configuration not stated) | inactive
55 | CC(=O)Nc1cccc(C(=O)OCC(=O)Nc2nnc(-c3ccccc3)o2)c1 | inactive
56 | O=C(CS(=O)(=O)Cc1ccccc1)NCC1CCCO1 (configuration not stated) | 2.94 µM (active)
57 | COCCNc1ccc(-c2n[nH]c(=O)c3ccccc23)cc1[N+](=O)[O-] | inactive
58 | Cc1cccc(NC(=O)Nc2ccc3c(c2)OCO3)n1 | inactive
59 | CCC(CC)c1nnc(NC(=O)C2=COCCO2)s1 | inactive
60 | COCCNC(=O)C1CCN(C(=O)C2CC(=O)N(c3ccc(C)cc3)C2)CC1 (configuration not stated) | inactive
61 | CC(C)(CNC(=O)c1ccc(Cl)c(S(=O)(=O)N2CCc3ccccc3C2)c1)N1CCOCC1 | 7.38 µM (active)
62 | COCCn1c(SCC(=O)Nc2nc(C)cs2)nnc1C(C)C | inactive
63 | CCOC(=O)c1cc2n(c1C)-c1ccccc1C2=O | 9.28 µM (active)
64 | O=C(CSc1ncnc2c1oc1ccccc12)NC1CCCC1 | inactive
65 | CC(C)(C)c1ccc(Oc2ccc(N)cc2)cc1 | inactive
66 | COc1ccc(NC(=O)c2cccc(Cl)c2)c[n+]1[O-] | inactive

Row | SMILES | Potency
67 | CC(C)CCN1CCN(Cc2ccc(C(F)(F)F)cc2)CC1CCO (configuration not stated) | inactive
68 | CC(C)(C)n1nnnc1C(c1ccccc1F)N1CCN(C(=O)c2ccco2)CC1 (configuration not stated) | inactive
69 | CSc1cc(C)[nH]c(=O)n1 | inactive
70 | Cc1cc([N+](=O)[O-])ccc1NCc1cccc([N+](=O)[O-])c1 | 10.4 µM (active)
71 | O=C(COC(=O)/C=C/c1ccc2c(c1)OCO2)NC1CCS(=O)(=O)C1 (configuration not stated) | inactive
72 | C#CC(C)(C)NC(=O)CSc1nc2c(c(=O)n(C)c(=O)n2C)n1CCCC | inactive
73 | CCOC(=O)C1C(c2ccc(Cl)cc2)NC(=S)NC1(O)C(F)(F)F (configuration not stated) | inactive
74 | Cn1c(CCN2CCCC2)nc2cc(NS(=O)(=O)c3ccccc3)ccc21 | inactive
75 | CCn1c(SCC(=O)Nc2ccc3c(c2)OCCO3)nnc1-c1ccncc1 | inactive
76 | CCCN(C(=O)c1nc2nccc(C)n2n1)c1c(N)n(Cc2ccccc2)c(=O)[nH]c1=O | inactive
77 | O=C(CCC1CCCC1)N=C1SC2CS(=O)(=O)CC2N1Cc1ccccc1 (configuration not stated) | inactive
78 | CCOC(=O)c1c(C)[nH]c(C(=O)OCC(=O)c2ccc(OC)cc2OC)c1C | inactive
79 | C/C(=N\N(C)C)c1ccc(OCCOc2ccc([N+](=O)[O-])cc2)cc1 | inactive
80 | CC(=O)c1ccc(N2CCN(CC(O)c3ccccc3)CC2)cc1 (configuration not stated) | inactive
81 | COC(=O)[C@@H]1CCCN1C(=O)c1cc(COc2cccc3cccnc23)on1 | inactive
82 | O=C(N/C(=C\c1ccc([N+](=O)[O-])cc1)C(=O)N1CCCCC1)c1ccco1 | inactive
83 | C=CCn1c(Oc2ccc(C(=O)OC)cc2)nc2c1c(=O)n(C)c(=O)n2C | 5.86 µM (active)
84 | COc1ccc(NC(=O)CN(C)C(=O)c2n[nH]c3ccccc23)cc1 | inactive
85 | NS(=O)(=O)c1cc(C(=O)OCC(=O)NNC(=O)c2ccccc2)ccc1Cl | inactive
86 | N#Cc1nc(Cc2ccccc2)oc1NCCc1ccccc1 | inactive
87 | O=[N+]([O-])c1ccccc1N/N=C1\CCc2ccccc21 | inactive
88 | COC(=O)CSc1ncnc2c1cnn2-c1ccc(C)cc1C | inactive

Row | SMILES | Potency
89 | COc1ccc(/C=C/C(=O)NC(=S)NN2CCCCC2c2cccnc2)cc1 (configuration not stated) | 13.1 µM (active)
90 | Cc1cccc(C(=O)N2CCN(S(=O)(=O)N3CCCCC3)CC2)c1 | inactive
91 | COc1ccc(S(=O)(=O)N(C)CC(=O)N2CCCC2)cc1 | inactive
92 | O=C(NCc1ccccc1Cl)C1CCC(CNc2c(N3CCCCC3)c(=O)c2=O)CC1 (configuration not stated) | 10.4 µM (active)
93 | CC1CC(C)CN(C(=O)COC(=O)c2ccc3ncsc3c2)C1 (configuration not stated) | inactive
94 | CC1CCCCN1C(=O)CCS(=O)(=O)Cc1ccccc1 (configuration not stated) | inactive
95 | COc1cc(Cn2c(N)c(C(=O)NCc3ccco3)c3nc4ccccc4nc32)cc(OC)c1OC | 1.65 µM (active)
96 | Fc1ccc(/C=N/Nc2nc(-c3cccnc3)nc3ccccc23)cc1 | inactive
97 | CC(=O)NCC(O)c1ccc([N+](=O)[O-])cc1 (configuration not stated) | inactive
98 | CC(Sc1ncnc2c1cnn2-c1ccccc1)C(=O)Nc1ccc(N2CCOCC2)cc1 (configuration not stated) | inactive
99 | CC(C)NC(=O)CSc1nnc(COc2ccccc2Cl)o1 | inactive
100 | Nc1c(N(CCO)C(=O)C2CCCCC2)c(=O)[nH]c(=O)n1Cc1ccccc1 | inactive
101 | COCCOC(=O)C1=C(C)N=c2s/c(=C\c3cccs3)c(=O)n2C1c1cccs1 (configuration not stated) | 8.28 µM (active)
102 | Cc1ccc2c(c1)N(CC(=O)N1CCC(C)CC1)C(=O)c1cccnc1O2 | inactive
103 | CCC1CCCCN1C(=S)Nc1ccc(SC(F)F)cc1 (configuration not stated) | inactive
104 | Cc1ccc(CNC(=O)c2ccc(CS(=O)Cc3cccc(Cl)c3)o2)cc1 (configuration not stated) | inactive
105 | Cc1nn(-c2ccccc2)c(=O)c2noc(C)c12 | inactive
106 | O=C(Nc1cccc2c1N(C(=O)c1ccco1)CCC2)c1ccco1 | inactive
107 | C/C(=N\N=C(N)N)c1ccc(Cl)cc1 | 4.15 µM (active)
